# Measurements taken from PubChem BioAssay (NCATS).
# Results filed as inconclusive are left out. Entries that show only a call come without a potency. Activity calls are given as the source filed them. The call rests on the fitted dose curve; in most records, active means well fitted curve in the direction sought with a large enough effect; inconclusive means small, poorly fitted or top-dose-only effect, or another doubt; inactive means no such curve, though single readings can be large; an effect the other way counts as inactive or inconclusive.
# Key:
# MCC-13 = assay: qHTS assay to identify novel small-molecules to repurpose for Merkel cell carcinoma treatment (AID 1296009); conditions: MCC and control cell lines, CellTiter-Glo viability, 72 h; series mostly up to 46 µM; further: nearly all actives have a fitted effect of over 60% in size; further: potency means the concentration at half of the fitted maximal effect
# In short: (§1)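 qHTS format: cells treated with library compounds in DMSO across 8 (NPC) or 11 (MIPE) concentrations. Readout after 72 hr at 37 degree celsius was CellTiter-Glo luminescence.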
# MCC-26 = assay: as above; conditions: MCC and control cell lines, CellTiter-Glo viability, 72 h; series mostly up to 46 µM
# In short: as §1
# MKL-1 = assay: as above; conditions: MCC and control cell lines, CellTiter-Glo viability, 72 h; series mostly up to 46 µM
# In short: as §1
# MKL-2 = assay: as above; conditions: MCC and control cell lines, CellTiter-Glo viability, 72 h; series mostly up to 46 µM
# In short: as §1
# WaGa = assay: as above; conditions: MCC and control cell lines, CellTiter-Glo viability, 72 h; series mostly up to 46 µM
# In short: as §1
# C33A = assay: Primary qHTS to identify gynecologic anti-cancer compounds using libraries of approved drugs and bioactive compounds (AID 1345084); conditions: Gynecologic cancer cell panel viability, ATPlite luminescence, 48 h; series mostly up to 57.5 µM; further: nearly all actives have a fitted effect of over 55% in size
# In short: (§2)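 Luminescence from the ATPlite ATP-monitoring reagent indicates viable cell number; lower signal means cytotoxicity. Cells received compound 16 h after seeding and were exposed for 48 h across five concentrations.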
# CAOV3 = assay: as above; conditions: Gynecologic cancer cell panel viability, ATPlite luminescence, 48 h; series mostly up to 57.5 µM
# In short: as §2
# CASKI = assay: as above; conditions: Gynecologic cancer cell panel viability, ATPlite luminescence, 48 h; series mostly up to 57.5 µM
# In short: as §2
# UISO = assay: qHTS assay to identify novel small-molecules to repurpose for Merkel cell carcinoma treatment (AID 1296009); conditions: MCC and control cell lines, CellTiter-Glo viability, 72 h; series mostly up to 46 µM; further: nearly all actives have a fitted effect of over 60% in size; further: potency means the concentration at half of the fitted maximal effect
# In short: as §1
Compound,Potency (MCC-13),Potency (MCC-26),Potency (MKL-1),Potency (MKL-2),Potency (WaGa),Potency (C33A),Potency (CAOV3),Potency (CASKI),Potency (UISO)
C[C@@H]1CC[C@H]2[C@@H](C)C(=O)O[C@@H]3O[C@@]4(C)CC[C@@H]1[C@]32OO4,inactive,inactive,inactive,inactive,inactive,inactive,inactive,inactive,–
CN1C2CCC(C)(C)C1CC(OC(=O)C(O)(c1cccs1)c1cccs1)C2 (configuration not stated),inactive,inactive,inactive,inactive,inactive,inactive,inactive,inactive,inactive
CC1N=C(N)OC1c1ccccc1 (configuration not stated),inactive,inactive,inactive,inactive,–,inactive,inactive,inactive,inactive
C[C@]12C=CC(=O)C=C1CC[C@@H]1[C@@H]2CC[C@@]2(C)[C@H]1CC[C@]2(C)O,inactive,inactive,inactive,inactive,–,inactive,–,inactive,–
CC(C)=C[C@@H]1[C@@H](C(=O)OCc2coc(Cc3ccccc3)c2)C1(C)C,inactive,inactive,inactive,inactive,–,inactive,inactive,inactive,inactive
O=C(NC(=O)c1c(F)cccc1F)Nc1cc(Cl)c(OC(F)(F)C(F)C(F)(F)F)cc1Cl (configuration not stated),inactive,inactive,inactive,–,inactive,inactive,inactive,inactive,inactive
Cc1ncc2n1-c1ccc(Cl)cc1C(c1ccccc1F)=NC2,inactive,inactive,inactive,inactive,–,inactive,inactive,inactive,inactive
CCC1(c2cccc(O)c2)CCCCN(C)C1 (configuration not stated),inactive,inactive,inactive,inactive,inactive,inactive,inactive,inactive,inactive
COc1ccc(CN2CCNCC2)c(OC)c1OC,inactive,inactive,inactive,inactive,inactive,inactive,–,inactive,inactive
CCOC(=O)c1cncn1C(C)c1ccccc1 (configuration not stated),inactive,inactive,inactive,inactive,inactive,inactive,inactive,inactive,inactive
CN1C[C@@H](NS(=O)(=O)N(C)C)C[C@@H]2c3cccc4c3c(cn4C)C[C@H]21,inactive,inactive,inactive,inactive,inactive,inactive,inactive,inactive,inactive
CN1CCc2cc(Cl)c(O)cc2[C@H]2c3ccccc3CC[C@@H]21,inactive,inactive,inactive,inactive,–,inactive,inactive,inactive,inactive
CN(C)CCc1c[nH]c2ccccc12,inactive,inactive,inactive,inactive,inactive,inactive,inactive,inactive,inactive
Clc1ccc(C(OCCN2CCCCC2)c2ccccc2)cc1 (configuration not stated),inactive,inactive,inactive,inactive,–,inactive,–,inactive,–
C[C@H](N)[C@H](O)c1ccc(O)c(O)c1,inactive,inactive,inactive,–,inactive,inactive,–,inactive,inactive
Nc1ccc(N)cc1,inactive,inactive,inactive,inactive,inactive,inactive,inactive,inactive,inactive
CCCN(CCC)CCc1c[nH]c2ccccc12,inactive,inactive,inactive,inactive,inactive,inactive,inactive,inactive,–
CC(Cc1ccccc1)NCCCCl (configuration not stated),inactive,inactive,inactive,–,inactive,inactive,inactive,inactive,inactive
O=C(N[C@H]1N=C(c2ccccc2F)c2cccc3c2N(CC3)C1=O)c1cc2ccccc2[nH]1,inactive,inactive,inactive,inactive,inactive,–,inactive,inactive,inactive
CCOC(=O)C1(c2ccccc2)CCN(CCc2ccc(N)cc2)CC1,inactive,inactive,inactive,inactive,inactive,inactive,inactive,inactive,–
O=C(O)CCCCCCNC1c2ccccc2CCc2ccccc21,inactive,inactive,inactive,inactive,inactive,inactive,inactive,inactive,–
Oc1ccc2[nH]cc(CCCCN3CC=C(c4ccccc4)CC3)c2c1,inactive,inactive,8.41 µM (active),5.96 µM (active),2.99 µM (active),inactive,–,inactive,8.41 µM (active)
ClCc1cccc(Cl)c1,inactive,inactive,inactive,inactive,inactive,inactive,inactive,inactive,inactive
Cc1cccc(Cc2cnc[nH]2)c1C,inactive,inactive,inactive,inactive,inactive,inactive,inactive,inactive,–
COc1ccc2[nH]cc(CCN(C(C)C)C(C)C)c2c1,inactive,inactive,inactive,–,inactive,inactive,inactive,inactive,inactive
C[C@H](CN1CCOCC1)C(C(=O)N1CCCC1)(c1ccccc1)c1ccccc1,inactive,inactive,inactive,inactive,–,inactive,inactive,inactive,–
Nc1ccc(Cl)cc1C(=O)c1ccccc1F,inactive,inactive,inactive,inactive,inactive,inactive,inactive,inactive,–
CCc1cc(OC)c(C[C@H](C)N)cc1OC,inactive,inactive,inactive,inactive,inactive,inactive,inactive,inactive,–
COc1cc(C[C@@H](C)N)c(OC)cc1C,inactive,inactive,inactive,inactive,inactive,–,inactive,inactive,inactive
CNC(=O)NC(O)C(Cl)(Cl)Cl (configuration not stated),inactive,inactive,inactive,inactive,inactive,inactive,inactive,inactive,inactive
